The values that follow come from PubChem BioAssay (NCI).

“And” between values parts separate entries of the source, which are not always exact repeats. Identical values can stand only once. This is part of a sample that, as a whole, favours compounds with a hit. Of some 83,000 tested, about 20% had one in any assay.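 For each line, cells grew in 96-well plates with the test compound present at a single concentration for 48 hours.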 A number with no mark means an inactive call. The source made the active and inactive calls. Rule for the calls: active = growth percent below 10; inactive = the rest.

Some test systems named below: HCT-15 colon; HT29 colon; SNB-75 CNS; SNB-19 CNS; U251 CNS; PC-3 prostate; SK-MEL-5 melanoma; UACC-62 melanoma; LOX IMVI melanoma; SK-MEL-28 melanoma; SK-MEL-2 melanoma; EKVX NSCLC; SN12C renal; UO-31 renal; TK-10 renal; ACHN renal; CAKI-1 renal; A498 renal; CCRF-CEM leukemia; MOLT-4 leukemia.
Holding throughout (assay): NCI-60 one-dose screen, 48 h (100 = growth as untreated, 0 = no growth, -100 = all killed)
Conditions in all cases: 10 µM unless noted

Consider `OCCS`, for which the growth in the assay on HCT-15 colon was 104%; in the assay with HT29 colon it was 97%; with SNB-75 CNS it was 91.1%; in the assay with SNB-19 CNS, 108%; with U251 CNS, 95.3%; in the assay with PC-3 prostate, 99.8%. In addition, the growth is 100% with SK-MEL-5 melanoma; 103% in the assay on UACC-62 melanoma; 96.2% with LOX IMVI melanoma; 109% with SK-MEL-28 melanoma; 108% in the assay on SK-MEL-2 melanoma; 98.8% in the assay with EKVX NSCLC. The growth is 107% with SN12C renal; 98% in the assay on UO-31 renal; 84.7% in the assay on TK-10 renal; 111% in the assay with ACHN renal; 105% with CAKI-1 renal; 66.4% in the assay with A498 renal. For the same molecule, the growth in the assay with CCRF-CEM leukemia was 100%; in the assay with MOLT-4 leukemia, 92.2%.
Consider `CS(=O)(=O)OCC1NC(=O)C(COS(C)(=O)=O)NC1=O` (stereo not given), for which the growth is 91.8% and 88.4% in the assay on HCT-15 colon; 85.6% and 81.3% in the assay on HT29 colon; 56.5% and 100% with SNB-75 CNS; 105% and 110% with SNB-19 CNS; 95.9% and 93.9% in the assay on U251 CNS; 88.3% and 82.6% with PC-3 prostate. Also, the growth with SK-MEL-5 melanoma is 96.5% and 103%; with UACC-62 melanoma it was 101% and 102%; in the assay on LOX IMVI melanoma it was 94.1% and 90.5%; in the assay on SK-MEL-28 melanoma, 115% and 112%; in the assay on SK-MEL-2 melanoma, 75.4% and 89.1%; with EKVX NSCLC, 98.9% and 89.2%. Besides, the growth is 108% and 111% in the assay with SN12C renal; 91.7% and 94.1% with UO-31 renal; 130% and 138% with TK-10 renal; 93.7% and 85.9% with ACHN renal; 97% and 91.3% with CAKI-1 renal; 104% and 154% in the assay on A498 renal. Also, the growth with CCRF-CEM leukemia is 82.4% and 74.2%; with MOLT-4 leukemia it was 91.6% and 69%.
Consider `O=[N+]([O-])c1ccc(NC(c2ccccc2)c2ccc3cccnc3c2O)cc1` (stereo not given), for which the growth with HCT-15 colon is 32.5%; in the assay with HT29 colon, 26%; with SNB-75 CNS, 47.3%; in the assay on SNB-19 CNS, 21.2%; in the assay with U251 CNS, 12.3%; in the assay on PC-3 prostate it was 30.3%. For the same molecule, the growth is -1.02% (active) in the assay on SK-MEL-5 melanoma; -4.08% (active) with UACC-62 melanoma; 9.64% (active) in the assay with LOX IMVI melanoma; 27.7% in the assay on SK-MEL-28 melanoma; 36.3% with SK-MEL-2 melanoma; 19.9% with EKVX NSCLC. Moreover, the growth in the assay on SN12C renal was 14.8%; in the assay on UO-31 renal, -2.13% (active); with TK-10 renal, 42.7%; in the assay with ACHN renal, 15.8%; in the assay on CAKI-1 renal it was 2.88% (active); in the assay with A498 renal, 55.8%. Further, the growth is 10.2% with CCRF-CEM leukemia and 9.81% (active) in the assay on MOLT-4 leukemia.
Regarding `CCOP(=O)(OCC)/C(C#N)=C/c1c(C)[nH]c2ccccc12`, the growth in the assay on HCT-15 colon is 108%; with HT29 colon it was 106%; with SNB-75 CNS it was 49.8%; in the assay with SNB-19 CNS, 94.6%; with U251 CNS, 88.9%; in the assay on PC-3 prostate, 83.3%. For the same molecule, the growth in the assay with SK-MEL-5 melanoma is 91.3%; in the assay with UACC-62 melanoma, 82.3%; in the assay with LOX IMVI melanoma it was 89.7%; in the assay on SK-MEL-28 melanoma it was 113%; with SK-MEL-2 melanoma it was 99.2%; in the assay with EKVX NSCLC, 97.4%. For the same molecule, the growth in the assay on SN12C renal is 92%; with UO-31 renal, 72.8%; in the assay on TK-10 renal, 93.2%; with ACHN renal it was 102%; with CAKI-1 renal, 51%; in the assay on A498 renal it was 116%. Further, the growth was 89.6% with CCRF-CEM leukemia and 97.9% with MOLT-4 leukemia.
Consider `Cn1c(-c2ccccc2)cc(=O)cc1-c1ccccc1`, for which the growth in the assay on HCT-15 colon was 22.7%; in the assay on HT29 colon it was 24.7%; with SNB-75 CNS it was 119%; with SNB-19 CNS, 89%; in the assay on U251 CNS, 82.7%; in the assay with PC-3 prostate, 67.1%. Also, the growth with SK-MEL-5 melanoma is 95.3%; in the assay with UACC-62 melanoma it was 81.5%; in the assay on LOX IMVI melanoma, 73.2%; in the assay on SK-MEL-28 melanoma, 118%; with SK-MEL-2 melanoma it was 10.8%; in the assay on EKVX NSCLC, 121%. Moreover, the growth with SN12C renal is 92.6%; in the assay with UO-31 renal it was 79%; with TK-10 renal it was 91.5%; with ACHN renal, 0.204% (active); in the assay with CAKI-1 renal it was 83.6%; in the assay on A498 renal, 106%. Also, the growth in the assay on CCRF-CEM leukemia is 79.8%; in the assay on MOLT-4 leukemia, 81.4%.
`O=S(=O)(O)c1ccc2cc(O)ccc2c1`: the growth was 112% with HCT-15 colon; 103% in the assay on HT29 colon; 93.6% with SNB-75 CNS; 109% in the assay on SNB-19 CNS; 98.7% with U251 CNS; 94.7% with PC-3 prostate. Also, the growth with SK-MEL-5 melanoma is 96.8%; in the assay with UACC-62 melanoma, 99.7%; with LOX IMVI melanoma it was 104%; in the assay on SK-MEL-28 melanoma, 117%; in the assay with SK-MEL-2 melanoma, 106%; in the assay on EKVX NSCLC, 106%. The growth is 105% in the assay with SN12C renal; 95.1% with UO-31 renal; 99.7% in the assay with TK-10 renal; 106% in the assay with ACHN renal; 99.5% in the assay on CAKI-1 renal; 78.8% in the assay with A498 renal. The growth with CCRF-CEM leukemia was 109%; in the assay with MOLT-4 leukemia, 103%.
